Compound activity deposited in PubChem BioAssay by several laboratories.
SKKanGAS inh – blocks kanamycin growth of S. pyogenes SKKanGAS strain; BacTiter-Glo, 6 h; inhibition, % at 7.5 µM; 1.3% of 300,000 active; AID 1662;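 active means mean replicate score, as percent of positive control median, at least 50; inconclusive means mean below 50 but one replicate at or above 50; inactive means mean and every replicate below 50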;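 further: strain carries kanamycin resistance gene driven by streptokinase promoter and grows in 40 µg/ml kanamycin; loss of luminescence reflects streptokinase promoter inhibition or plain growth inhibition; 0% = median of DMSO wells and 100% = positive control at its reference dose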
NLRP3 yeast inh – inhibitors of NALP3 inflammasome in yeast | Yeast reconstituted NLRP3/ASC/caspase-1, beta-gal luminescence, 24 h | inhibition, % at 10 µM | 0.39% of 330,000 active;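 active means inhibition of 50% or more; inactive means inhibition below 50%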;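 further: plate controls were induced DMSO wells for no effect and uninduced yeast grown without galactose for full effect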
tim23-1 inh – inhibits growth of tim23-1 mutant yeast. S. cerevisiae tim23-1 growth, BacTiter-Glo luminescence, 24 h. inhibition, % at 20 µM. 1.3% of 330,000 active;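 active means growth inhibition of the mutant yeast at or above 50%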;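 further: temperature-sensitive mutant grown at 25 °C; plate controls were DMSO-treated mutant yeast for no effect and medium wells lacking yeast for full effect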
tim10-1 inh – inhibits growth of tim10-1 mutant yeast | S. cerevisiae tim10-1 ts strain growth, BacTiter-Glo, 24 h | inhibition, % at 20 µM | 2.2% of 330,000 active | AID 463190;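 active means inhibition of at least 40%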;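 further: mutant grown at 25 °C; 0% = DMSO wells with yeast and 100% = wells holding no yeast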
TIM10 inh – growth inhibitors of TIM10 yeast strain; S. cerevisiae TIM10 strain growth, BacTiter-Glo luminescence, 24 h; inhibition, % at 10 µM; 1.4% of 330,000 active; AID 463195;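 active means inhibition of 40% or more at the single tested concentration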;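 further: wild-type TIM10 isogenic control strain grown at permissive 25 °C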
tim10-1 confirm – confirmation of tim10-1 mutant yeast growth inhibitors; 56% of 7,400 active; S. cerevisiae tim10-1 ts strain growth, BacTiter-Glo, 24 h; inhibition, % at 20 µM; shares compounds with tim10-1 inh;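 active means inhibition of yeast growth at or above a set limit in either of two repeat tests at 20 µM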;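 further: tim10-1 mutant grown at permissive 25 °C to find synthetic lethal compounds; 0% = DMSO yeast wells and 100% = medium wells without yeast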
Starred values were filed as active, the others as inactive; ? = inconclusive; · = no result given. Hits are enriched below; roughly 4.6% of the tested compounds scored in any of these assays.

SMILES	SKKanGAS inh	NLRP3 yeast inh	tim23-1 inh	tim10-1 inh	TIM10 inh	tim10-1 confirm
COc1ccccc1OC(C)C(=O)N1CCN(Cc2ccc3c(c2)OCO3)CC1 (configuration not stated)	-10	15	9	10	5	·
CN(CC(=O)O/N=C(\N)c1ccccn1)S(=O)(=O)c1cc(Cl)ccc1Cl	-1	19	34	43*	22	41*
CCOc1ccc(NC(=O)CSCc2cnn(-c3ccccc3)c2-n2cccc2)cc1	0	8	29	44*	14	30*
CC(=O)Oc1ccc2c(=O)oc(-c3ccccc3C)nc2c1	3	22	41	44*	20	40*
CCOC(=O)C1CCN(C(=O)CN2C(=O)COc3ccc(C(C)(C)C)cc32)CC1	1	0	28	44*	9	7
Cc1ccc(CCNC(=O)CSCc2ccc(F)cc2)cc1	-5	21	22	20	-1	·
CCOC(=O)C1=CNS(=O)(=O)NC1c1ccccc1 (configuration not stated)	·	·	32	17	-5	·
COc1cccc(CSc2nnc(-c3ccc(F)cc3)o2)c1	-12	24	11	4	-6	·
CN(/N=C/c1ccc([N+](=O)[O-])o1)c1ccccc1	-2	36	37	52*	34	41*
O=C(Nc1cc([N+](=O)[O-])ccc1Cl)C(Sc1ccccc1)c1ccccc1 (configuration not stated)	-2	-10	-3	12	18	·
COc1ccc(C(=O)Oc2cc(N)n(S(=O)(=O)c3ccccc3)n2)cc1	-1	4	19	40*	21	23
Cc1ccc(-c2noc(CN3CCN(C(c4ccccc4)c4ccccc4)CC3)n2)cc1	4	4	24	41*	37	19
Cc1cc(C)cc(OCC(=O)N2N=C(C(F)(F)F)CC2(O)C(C)(C)C)c1 (configuration not stated)	3	20	46	46*	15	34*
CCC(CC)NC(=O)CN1CCN(S(=O)(=O)c2ccc(Br)s2)CC1	·	11	13	13	11	·
CCOc1ccccc1N1CCN(C(=O)CC(C)(C)C)CC1	13	18	21	23	15	·
CCN(CC)c1ccc(NC(=O)c2ccc3c(c2)OCO3)c(C)c1	0	21	6	-5	0	·
Cc1ccccc1NC(=O)c1c2c(nc3ccccc13)CCC2	-11	13	-21	2	1	·
CSc1ccccc1OCc1cc(C(=O)N2CCCC(C)C2)no1 (configuration not stated)	1	24	14	19	0	·
CCc1cc(Br)ccc1NC(=S)NCCc1ccccc1	·	32	46	21	26	·
Nc1c(C(=O)c2ccc(F)cc2)oc2ccccc12	-11	-23	30	45*	25	22
Cc1cc(Br)ccc1NC(=O)CN(C)C(=O)C1CSC2(C)CCC(=O)N12 (configuration not stated)	·	-7	14	7	-4	·
S=C(N/N=C/c1ccc2c(c1)OCO2)NC1CC2CCC1C2 (configuration not stated)	-12	2	22	9	27	·
NC(=S)Cc1nc(-c2ccccc2)cs1	3	1	42	51*	39	44*
CC1CCN(c2oc(-c3ccc(F)cc3)nc2C#N)CC1	-5	25	2	99*	-26	-8
CN(C)c1cccc(C(=O)NNC(=O)/C=C/c2cccs2)c1	·	6	23	9	13	·
SMILES	SKKanGAS inh	NLRP3 yeast inh	tim23-1 inh	tim10-1 inh	TIM10 inh	tim10-1 confirm
O=C(Cc1ccsc1)OCC(=O)c1ccccc1	·	6	10	-4	-4	·
FC(F)(F)c1nc2ccccc2nc1N/N=C/c1c(Cl)cccc1Cl	19	31	14	19	3	·
CC(=O)c1cccc(NC(=O)c2sc3nc4n(c(=O)c3c2C)CCCC4)c1	7	11	18	52*	19	28*
COC(=O)NNC(=O)COc1ccc2ccccc2c1Br	-2	10	30	45*	22	25
COc1ccc(CCNc2cc(C)nc3c(-c4ccccc4)c(C)nn23)cc1OC	2	18	25	43*	18	20
CCOC(=O)CC(=O)CSc1nc2sc(C)cc2c(=O)n1Cc1ccco1	4	0	37	45*	25	19
COc1ccc(-c2cc(C(=O)N3CCN(c4ncccn4)CC3)c3ccccc3n2)cc1OC	·	17	29	17	19	·
CC(=O)c1cc(NC(=O)c2ccc(Cl)cc2)c(=O)oc1/C=C/N(C)C	0	25	14	46*	28	28
COc1ccc(C(=O)c2ccc(OC)cc2O)c(O)c1	29	35	21	41*	15	36*
COC(=O)c1ccccc1NC(=O)CSc1nnnn1C1CCCCC1	2	10	33	26	17	·
CC1(C)CC(=O)c2c(nn(-c3ccccc3)c2-c2ccncc2)C1	2	6	29	46*	2	36*
N/C(=N\OC(=O)c1cc(Br)ccc1Cl)c1cccnc1	0	-6	-13	47*	31	49*
CCOC(=O)N1CCN(C(=O)c2ccc(Cn3c(=S)[nH]c4ccc(Br)cc4c3=O)cc2)CC1	31	-2	-4	-2	9	·
O=C(OCc1nc2ccccc2s1)c1ccc(Br)o1	-2	6	17	13	3	·
CCc1nnc(NC(=O)c2cc(-c3ccccn3)nc3ccc(Br)cc23)s1	7	-2	7	83*	-4	-21
Fc1ccc(-c2nnc(CN3CCN(c4ncc(C(F)(F)F)cc4Cl)CC3)o2)cc1	5	10	31	49*	7	24
Cc1nnnn1/C(=C\c1ccccc1)C(=O)OCC(=O)NC(C)(C)C	-1	16	45	45*	31	34*
COc1cc(SC#N)ccc1N=Cc1c(C)[nH]n(-c2ccc(Cl)cc2)c1=O	-1	25	34	42*	33	26
Cc1ccc(C(C(=O)NC2CCCC2)N(CCCO)C(=O)Cn2nnc(-c3ccc(C)o3)n2)cc1 (configuration not stated)	0	15	9	-2	11	·
Cc1cc(C)n2nc(C(=O)OCC(=O)NNC(=O)c3ccccc3)nc2n1	·	16	6	-3	10	·
Cc1ccc(NC(=O)c2ccc(=O)[nH]n2)cc1S(=O)(=O)Nc1ccc(SC(F)F)cc1	·	1	9	-3	10	·
O=C(O)CN1C(=O)c2ccc(Oc3ccc4c(c3)C(=O)N(CC(=O)O)C4=O)cc2C1=O	5	-10	1	13	-11	·
